Results: PubChem BioAssay AID493194 (Broad Institute, 2011)
Entries with a potency or affinity are not part of this list. Results filed as inconclusive are left out. Activity calls are given as the source filed them.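 Rule for the calls: active = a valid curve of falling signal whose half-effect concentration is at most ten times the top tested dose; inconclusive = flat curve at 30 to 70% inhibition, or poor fit; inactive = signal rise, flat within 30%, or potency beyond limit.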

Molecular target: Scavenger receptor class B member 1 (Mus musculus) (UniProt Q61009)
Sequence (Q61009 whole entry, looked up): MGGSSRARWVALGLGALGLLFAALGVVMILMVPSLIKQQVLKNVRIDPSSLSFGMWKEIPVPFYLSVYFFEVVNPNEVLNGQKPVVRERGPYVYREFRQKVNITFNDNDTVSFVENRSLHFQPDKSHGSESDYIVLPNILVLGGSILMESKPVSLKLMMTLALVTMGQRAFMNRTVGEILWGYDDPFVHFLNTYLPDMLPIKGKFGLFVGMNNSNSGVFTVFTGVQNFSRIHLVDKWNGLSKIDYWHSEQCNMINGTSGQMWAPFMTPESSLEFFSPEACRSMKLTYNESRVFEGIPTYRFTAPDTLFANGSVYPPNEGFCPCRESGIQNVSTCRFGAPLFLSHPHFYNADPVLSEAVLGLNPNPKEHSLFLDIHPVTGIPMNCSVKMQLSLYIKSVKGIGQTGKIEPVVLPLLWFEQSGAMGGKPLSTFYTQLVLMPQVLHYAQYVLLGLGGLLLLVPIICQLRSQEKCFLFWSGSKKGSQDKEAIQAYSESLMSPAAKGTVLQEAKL
Assay: inhibitors of SR-BI mediated HDL lipid uptake, dose response, ldlA[mSR-BI] cells, fluorescence, cherry pick (AID 493194);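 note: CHO cells lacking LDL receptor and overexpressing mouse SR-BI; cellular uptake of fluorescently labeled HDL measured as cell fluorescence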

| Structure (SMILES) | outcome |
| --- | --- |
| Cc1ccc(F)cc1NC(=O)C1C2CCC(O2)C1C(=O)O (centres undefined) | inactive |
| COc1ccccc1C(CC(=O)Nc1ccccc1C)c1ccc(OC(C)C)cc1 (centres undefined) | inactive |
| Cc1ccccc1C(=O)N1CCc2cc(-c3nc(NC(=O)Cc4ccc5c(c4)OCO5)sc3C)ccc21 | inactive |
| Cc1nn(Cc2c(Cl)cccc2Cl)c(C)c1NC(=O)CCCn1nc([N+](=O)[O-])c(Cl)c1C | inactive |
| COc1ccc(C2/C=C\CN(S(=O)(=O)c3ccc(C)cc3)CC(=O)N2Cc2cccc(F)c2)cc1 (centres undefined) | inactive |
| Cc1cccc(N2CCN(C(=O)COc3ccc4c(C)cc(=O)oc4c3C)CC2)c1C | inactive |
| CC(=O)Nc1cccc(NC(=O)c2ccc3c(c2)CCN3S(=O)(=O)c2ccccc2)c1 | inactive |
| O=C(NCc1ccccc1Cl)C1CCN(C(=O)c2sccc2-n2cccc2)CC1 | inactive |
| Cc1ccc(C(=O)COc2cc(O)c3c(=O)cc(-c4ccccc4)oc3c2)cc1 | inactive |
| CCNC(=O)c1c(NC(=O)c2cc(-c3cc(C)cc(C)c3O)n[nH]2)sc2c1CCCC2 | inactive |
| CCCCc1nnc(NC(=O)c2ccc(OCc3c(C)noc3C)cc2)s1 | inactive |
| CC(=O)c1cccc(NC(=O)c2ccc3c(c2)CCN3S(=O)(=O)c2ccccc2)c1 | inactive |
| CC1CCCCC1NC(=O)C1CCN(C(=O)c2sccc2-n2cccc2)CC1 (centres undefined) | inactive |
| CCOC(=O)c1[nH]c2c(c1C)C(=O)CC(c1ccc(F)cc1)C2 (centres undefined) | inactive |
| CCOC(=O)c1cccc(NC(=O)Nc2cc(OC)ccc2OC)c1 | inactive |
| N#Cc1ccc(CN2CCN(C(=O)c3ccc(S(=O)(=O)NCc4ccco4)cc3)CC2)cc1 | inactive |
| CCOc1ccc(C(=O)Nc2ccc(S(=O)(=O)N3C[C@@H]4C[C@@H](C3)c3cccc(=O)n3C4)cc2)cc1 | inactive |
| CCOc1ccc(NC(=O)CN2CCN(CC(=O)Nc3ccc(C(=O)OC)cc3)CC2)cc1 | inactive |
| Cc1ccc(NC(=O)c2cc(S(=O)(=O)N3CCOCC3)c(Br)s2)cc1 | inactive |
| COC(=O)C1C(=O)c2c([nH]c(C(=O)OC3CCCC3C)c2C)CC1C (centres undefined) | inactive |

| Structure (SMILES) | outcome |
| --- | --- |
| COc1ccc([C@H]2/C=C\CN(S(=O)(=O)c3ccc(C)cc3)[C@@H](C)C(=O)N2Cc2ccc(F)cc2)cc1 | inactive |
| CCCOC(=O)c1[nH]c2c(c1C)C(=O)CC(c1cc(OC)c(OC)c(OC)c1)C2 (centres undefined) | inactive |
| COc1cccc(-c2csc(N3CCN(C(=S)Nc4cccc(C)c4)CC3)n2)c1 | inactive |
| COc1cc(-c2nnn(Cc3ccccc3C)n2)cc(OC)c1OC | inactive |
| CCc1cc2c(=O)c(-c3ccc4c(c3)OCCO4)coc2cc1OS(C)(=O)=O | inactive |
| O=C(N[C@@H]1C/C=C\C[C@@H](CC(=O)N(CCO)Cc2ccccc2)C(=O)NCCOC1=O)OCC1c2ccccc2-c2ccccc21 | inactive |
| CCOC(=O)c1[nH]c2c(c1-c1ccccc1)C(=O)CC(c1ccc(Cl)cc1)C2 (centres undefined) | inactive |
| Cc1ccc(S(=O)(=O)NCc2ccc(C(=O)NCCc3ccc(S(N)(=O)=O)cc3)cc2)cc1 | inactive |
| Cc1cc(NC(=O)Nc2ccccc2)n(-c2ccccc2)n1 | inactive |
| CCn1nc(C)c(CN2CCc3c([nH]c4ccccc34)C2c2ccc(F)c(OC)c2)c1C (centres undefined) | inactive |
| CCCC(=O)N1CCc2cc(-c3nc(N)sc3C)ccc21 | inactive |
| Cc1ccc(-c2cc(C(=O)Nc3ccc(S(=O)(=O)Nc4onc(C)c4C)cc3)[nH]n2)c(O)c1 | inactive |
| CCOC(=O)Nc1cccc(NC(=O)c2cc(OC)cc(OC)c2)c1 | inactive |
| O=C(c1cccc(Cl)c1)N1CCC2CC1c1cc(-c3ccccc3)ccc12 (centres undefined) | inactive |
| CCC(C)(C)NC(=O)C(c1ccc(C)cc1)N(Cc1cccs1)C(=O)c1ccc2c(c1)OCCO2 (centres undefined) | inactive |
| CC(=O)c1ccc(-c2ccc(C(=O)Nc3nc(C)c(C(C)=O)s3)o2)cc1 | inactive |
| Cc1cc(C)cc(N2CN=C3SCC(=O)N3C2)c1 | inactive |
| CNc1sc(C(=O)c2cccs2)c(N)c1-c1nc2ccccc2s1 | inactive |
| Cn1c(CCN2CCN(c3ccccn3)CC2)nc2cc(NS(=O)(=O)c3ccc(Cl)cc3)ccc21 | inactive |
| COc1ccc(C2/C=C\CN(S(=O)(=O)c3ccc(-c4ccccc4)cc3)CC(=O)N2Cc2ccc(F)cc2)cc1 (centres undefined) | inactive |

| Structure (SMILES) | outcome |
| --- | --- |
| CCc1cc(=O)oc2c3c(cc(OCC(=O)NCc4ccco4)c12)OC(C)(C)CC3 | inactive |
| Cc1sc(NC(=O)CN2CCOCC2)nc1-c1ccc2c(c1)CCN2S(=O)(=O)c1ccccc1 | inactive |
| Cc1ccccc1C(=O)NC1CC2CCCC(C1)N2C(=O)Nc1ccccc1 (centres undefined) | inactive |
| COc1cc(NC(=O)C2CC(c3c(F)cccc3Cl)=NO2)c(OC)cc1Cl (centres undefined) | inactive |
| Cc1nc2c(cnn2-c2ccccc2Cl)c(=O)n1-c1ccc(N2CCC(C)CC2)cc1 | inactive |
| COc1cc(OC)cc(C(=O)N[C@H](C(=O)Nc2nc(-c3ccc(F)c(F)c3)cs2)C(C)C)c1 | inactive |
| O=C(Nc1cccc(Cl)c1)Nc1sccc1-c1nc2ccccc2s1 | inactive |
| CCC(C)c1ccccc1N1CC(C(=O)N2CCN(S(=O)(=O)c3cccc([N+](=O)[O-])c3)CC2)CC1=O (centres undefined) | inactive |
| CC(=O)NCCC1CCN(C(=O)c2cc(COc3ccc(C)nc3)on2)CC1 | inactive |
| COc1ccccc1CNC(=O)C1CCC(CNC(=O)[C@@H]2Cc3ccccc3CN2)CC1 (some centres undefined) | inactive |
| CC(C(=O)NCc1ccccc1)N(Cc1ccccc1Cl)C(=O)c1snc(C(N)=O)c1N (centres undefined) | inactive |
| CN(C(=O)c1ccc2c(c1)CCN2S(C)(=O)=O)c1ccccc1 | inactive |
| COc1ccc(N(CC(=O)NC2CCCC2)C(=O)Cn2nnc(-c3ccc(C)cc3)n2)cc1 | inactive |
| COc1ccc(C2/C=C\CN(S(=O)(=O)c3ccc4ccccc4c3)CC(=O)N2Cc2ccc(F)cc2)cc1 (centres undefined) | inactive |
| Cc1cc(C)cc(NC(=O)c2ccc3c(c2)CCN3S(C)(=O)=O)c1 | inactive |
| CC[C@@H](C)[C@H](NC(=O)Cc1c(C)c2cc3c(C)c(C)oc3c(C)c2oc1=O)C(=O)O | inactive |
| COc1ccc([C@H]2CC(=O)C=C(c3cccc4c3sc3ccccc34)C2)cc1OC | inactive |
| COC(=O)C1=CN(c2ccc(F)c(F)c2)C=C(C(=O)OC)C1c1ccc([N+](=O)[O-])cc1 | inactive |
| COc1ccc(N2CC(C(=O)NCCC3=CCCCC3)CC2=O)c(OC)c1 (centres undefined) | inactive |
